In PubChem BioAssay AID602350 (Broad Institute, 2012):
Results with a measured potency or affinity are listed apart. The source made the active and inactive calls.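 The calls were made as follows: active = absorbance falls by 30% or more versus neutral controls, with a potency fitted within twice the top valid dose; inconclusive = no clear call, values can overlap the other calls; inactive = change opposite to expected direction, plus the rest.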

Molecular target: Protein disulfide-isomerase (Homo sapiens) (UniProt P07237)
Experiment: PDI inhibitors, insulin aggregation turbidity, dose response, biochemical, absorbance, cherry-picked samples (AID 602350)
Conditions: recombinant PDI insulin aggregation, absorbance 650 nm, 90 min; series mostly up to 19.5 µM

Sequence of Protein disulfide-isomerase (Homo sapiens) (P07237 whole entry, looked up): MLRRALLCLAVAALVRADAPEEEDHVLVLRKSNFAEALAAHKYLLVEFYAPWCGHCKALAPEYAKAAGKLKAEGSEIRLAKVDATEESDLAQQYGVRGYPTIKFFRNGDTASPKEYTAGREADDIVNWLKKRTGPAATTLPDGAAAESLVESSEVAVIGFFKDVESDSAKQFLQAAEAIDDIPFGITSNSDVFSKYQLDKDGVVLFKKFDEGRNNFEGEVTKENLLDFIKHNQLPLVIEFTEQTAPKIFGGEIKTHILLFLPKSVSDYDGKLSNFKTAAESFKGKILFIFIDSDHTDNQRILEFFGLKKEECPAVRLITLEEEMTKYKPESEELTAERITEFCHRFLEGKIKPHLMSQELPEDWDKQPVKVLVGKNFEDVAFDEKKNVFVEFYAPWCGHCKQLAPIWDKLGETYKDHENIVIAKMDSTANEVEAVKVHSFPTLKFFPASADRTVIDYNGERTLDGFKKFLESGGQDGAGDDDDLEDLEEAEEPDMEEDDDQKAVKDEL

outcome, inactive:
COc1cc(C2C(C#N)=C(N)Oc3cc(O)ccc32)cc(OC)c1OC (centres undefined), CCOC(=O)C(C)c1n[nH]c(=O)c2ccccc12 (centres undefined), CCOC(=O)c1ccc2c(c1)nc(SCC(=O)N1CCCCC1)n2CC, Cn1cc(Cl)c(C(=O)OCC(=O)Nc2ccccc2)n1, O=c1[nH]c(C2CCN(S(=O)(=O)c3ccc(C(F)(F)F)cc3)CC2)nc2c1nnn2Cc1ccc(F)cc1, COc1cccc(NC(=O)CN(C)C(=O)/C=C/c2cc(OC)ccc2OC)c1, Cc1cccc(C)c1NC(=O)CN1CCNCC1, COc1ccc(C2c3ccc(O)cc3Oc3ncn4nc(-c5cccnc5)nc4c32)cc1OC (centres undefined), CCCCN(C(=O)C1=CC=CN2CCS(=O)(=O)N=C12)c1ccccc1, O=C(CNC(=O)c1n[nH]c2ccccc12)Nc1cc(Cl)ccc1Cl, Cc1nnc(SCc2cc(=O)oc3cc(O)ccc23)n1Cc1ccccc1, CC(C)c1ccc(/C=N/NC(=O)c2ccc(-n3cnnn3)cc2)cc1, Cn1c(=O)n(CCCOc2ccc(Br)cc2)c2ccccc21, COc1cc(C(C)=O)ccc1OCC(=O)NCCCn1nc(C)cc1C, COc1cc(CCC(=O)OCC(=O)Nc2cc(S(=O)(=O)N3CCOCC3)ccc2Cl)cc(OC)c1OC, O=C1CC(C(=O)N2CCc3ccccc32)CN1c1ccc(F)cc1 (centres undefined), CN(C)c1ccc(NC(=O)CN2C(=O)CC(c3ccccc3)=Nc3ccccc32)cc1, Cc1ccc(C)c(N2CCN(S(=O)(=O)c3ccc4c(c3)OCCO4)CC2)c1, CN1CCN(C(=O)CSc2nnc(COc3ccc(Cl)cc3)o2)CC1, CCc1ccc2[nH]c(=O)c(CN(Cc3ccccc3OC)Cc3nnnn3Cc3ccco3)cc2c1, O=C(NN1CC(C(=O)OCc2ccccc2F)CC1=O)c1ccccc1 (centres undefined), CCN(CC)C(=O)CSc1nnc([C@H](Cc2c[nH]c3ccccc23)NC(=O)OC(C)(C)C)o1, CCCCC1CCC(c2nc(-c3ccccn3)no2)CC1 (centres undefined), Cc1ccc(-n2ncc3c(=O)[nH]c(SCC(=O)N4CCCc5ccccc54)nc32)cc1, CCCNC(=O)c1cccc(COc2ccccc2OC)c1, Cc1ccc(SCC(=O)c2sc(-c3ccccc3)nc2C)cc1, Cc1ccc2nsnc2c1NC(=O)c1cccnc1Cl, C[C@@H]1CN([C@@H](C)CO)C(=O)c2cc(NC(=O)Cc3cn(C)c4ccccc34)ccc2O[C@@H]1CN(C)S(=O)(=O)c1ccc(F)cc1, CCn1c(SCC(=O)NC2CC2)nnc1-c1ccccc1, CCOC(=O)C1(Cc2ccc(O)cc2)NC(c2ccccc2F)C2C(=O)N(C)C(=O)C21 (centres undefined), CC12CCC3c4ccc(O)cc4CCC3C1CCC2=O (centres undefined), CCOC(=O)c1cc(S(=O)(=O)N2CCN(C(=O)OCC)CC2)cn1C, CN(C)CCCN(C(=O)c1ccc(S(=O)(=O)N2CCCc3ccccc32)cc1)c1nc2ccc(F)cc2s1, COc1ccccc1NC(=O)c1ccc(NC(=O)COC(=O)c2cccnc2Cl)cc1, COc1c(Br)cc(C(N)=O)cc1OCc1ccccc1, S=C(NCCc1ccccc1)Nc1ccccn1, CC(C)c1ccc(Nc2nc(CC(=O)O)cs2)cc1, CCOC(=O)c1c(CN(CC)CC)n(C)c2cc(Br)c(O)cc12, C[C@@H]1CN([C@@H](C)CO)C(=O)Cc2cc(NC(=O)Nc3ccccc3)ccc2O[C@H]1CN(C)Cc1ccccc1
